# About 410 targets per protein were measured; listed, in parts, are those with the strongest signals and a random draw of the rest.
# B1: EUL D1A (Oryza sativa) (protein)
# chain: MFGFGHHHNQAPAAPSDPNQIFKIFCRANENYCLTVRDSAVVLAPVNPKDEHQHWFKDMRFSTKVKDGEGMPAFALVNKATGLAVKHSLGQSHPVKLVPFNPEYEDASVLWTESKDVGKGFRCIRMVNNTRLNLDAFHGDKDHGGVRDGTTVVLWEWCKGDNQSWKILPWGPEAHSSSPGAATACTIGGVPVHTVRVFSAAGEDYCLTVRNGTACLAPKNPRDDYQHWIKDMRHSNKIRDEEGYPAFALVNKVTGEAIKHSTGQGHPVKLVPYNPEYQDESVLWTESKDVGKGFRCIRMVNNIYLNFDAFHGDKDHGGIHDGTEIVLWKWCEGDNQRWKILPWILEQKLISEEDLNSAVDHHHHHH
# What was measured:
# Assay in all cases: glycan array binding signal (z-score within array); higher = stronger binding
# Conditions in all cases: glycan notation: IUPAC condensed, linker removed
# Fuc(a1-2)Gal(b1-3)GalNAc = target: Fuc(a1-2)Gal(b1-3)GalNAc
# How it was run: (§1)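 From the Consortium for Functional Glycomics database, 3228 arrays were curated, keeping only those whose protein sequence was available. Binding is given as a within-array Z-score averaged across arrays sharing a protein sequence and across linkers. Negative Z-scores can be read as non-binding.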
# [1] = target: Fuc(a1-2)Gal(b1-3)GlcNAc(b1-3)[Neu5Ac(a2-6)Gal(b1-4)GlcNAc(b1-6)]Gal(b1-4)Glc
# How it was run: as §1
# [2] = target: Fuc(a1-2)Gal(b1-3)GlcNAc6S
# How it was run: as §1
# [3] = target: Fuc(a1-2)Gal(b1-3)[Fuc(a1-4)]GlcNAc(b1-2)Man(a1-3)[Fuc(a1-2)Gal(b1-3)[Fuc(a1-4)]GlcNAc(b1-2)Man(a1-6)]Man(b1-4)GlcNAc(b1-4)[Fuc(a1-6)]GlcNAc(b1-4)[Fuc(a1-6)]GlcNAc
# How it was run: as §1
# [4] = target: Fuc(a1-2)Gal(b1-3)[Fuc(a1-4)]GlcNAc(b1-3)[Gal(b1-4)GlcNAc(b1-6)]Gal(b1-4)Glc
# How it was run: as §1
# [5] = target: Fuc(a1-2)[Gal(a1-3)]Gal(b1-3)GlcNAc(b1-2)Man(a1-3)[Fuc(a1-2)[Gal(a1-3)]Gal(b1-3)GlcNAc(b1-2)Man(a1-6)]Man(b1-4)GlcNAc(b1-4)GlcNAc
# How it was run: as §1
# [6] = target: Fuc(a1-2)[Gal(a1-3)]Gal(b1-3)GlcNAc(b1-2)Man(a1-3)[Fuc(a1-2)[Gal(a1-3)]Gal(b1-3)GlcNAc(b1-2)Man(a1-6)]Man(b1-4)GlcNAc(b1-4)[Fuc(a1-6)]GlcNAc
# How it was run: as §1
# [7] = target: Fuc(a1-2)[Gal(a1-3)]Gal(b1-3)GlcNAc(b1-3)GalNAc
# How it was run: as §1
# [8] = target: Fuc(a1-2)[Gal(a1-3)]Gal(b1-4)GlcNAc(b1-2)Man(a1-3)[Fuc(a1-2)[Gal(a1-3)]Gal(b1-4)GlcNAc(b1-2)Man(a1-6)]Man(b1-4)GlcNAc(b1-4)[Fuc(a1-6)]GlcNAc
# How it was run: as §1
# [9] = target: Fuc(a1-2)[GalNAc(a1-3)]Gal
# How it was run: as §1
# [10] = target: Fuc(a1-2)[GalNAc(a1-3)]Gal(b1-3)GlcNAc(b1-3)GalNAc
# How it was run: as §1
# [11] = target: Fuc(a1-2)[GalNAc(a1-4)]Gal(b1-4)GlcNAc
# How it was run: as §1
# [12] = target: Fuc(a1-3)[Gal(b1-4)]Glc6S
# How it was run: as §1
# Gal(a1-3)Gal(b1-4)GlcNAc = target: Gal(a1-3)Gal(b1-4)GlcNAc
# How it was run: as §1
# Gal(b1-3)GalNAc(b1-3)Gal = target: Gal(b1-3)GalNAc(b1-3)Gal
# How it was run: as §1
# [13] = target: Gal(b1-3)[Fuc(a1-4)]GlcNAc(b1-2)Man(a1-3)[Gal(b1-3)[Fuc(a1-4)]GlcNAc(b1-2)Man(a1-6)]Man(b1-4)GlcNAc(b1-4)[Fuc(a1-6)]GlcNAc
# How it was run: as §1
# [14] = target: Gal(b1-4)GlcNAc(b1-3)Gal(b1-4)GlcNAc(b1-3)Gal(b1-4)GlcNAc(b1-2)Man(a1-3)[Gal(b1-4)GlcNAc(b1-3)Gal(b1-4)GlcNAc(b1-3)Gal(b1-4)GlcNAc(b1-2)Man(a1-6)]Man(b1-4)GlcNAc(b1-4)GlcNAc
# How it was run: as §1
# [15] = target: Gal(b1-4)GlcNAc(b1-3)Gal(b1-4)GlcNAc(b1-3)Gal(b1-4)GlcNAc(b1-2)[Gal(b1-4)GlcNAc(b1-3)Gal(b1-4)GlcNAc(b1-3)Gal(b1-4)GlcNAc(b1-6)]Man(a1-6)[Gal(b1-4)GlcNAc(b1-3)Gal(b1-4)GlcNAc(b1-3)Gal(b1-4)GlcNAc(b1-2)Man(a1-3)]Man(b1-4)GlcNAc(b1-4)[Fuc(a1-6)]GlcNAc
# How it was run: as §1
# [16] = target: Gal(b1-4)GlcNAc(b1-3)Gal(b1-4)GlcNAc(b1-3)Gal(b1-4)GlcNAc(b1-3)Gal(b1-4)GlcNAc(b1-2)Man(a1-3)[Gal(b1-4)GlcNAc(b1-3)Gal(b1-4)GlcNAc(b1-3)Gal(b1-4)GlcNAc(b1-3)Gal(b1-4)GlcNAc(b1-2)Man(a1-6)]Man(b1-4)GlcNAc(b1-4)GlcNAc
# How it was run: as §1
# [17] = target: Gal(b1-4)GlcNAc(b1-3)Gal(b1-4)GlcNAc(b1-3)Gal(b1-4)GlcNAc(b1-3)Gal(b1-4)GlcNAc(b1-2)[Gal(b1-4)GlcNAc(b1-3)Gal(b1-4)GlcNAc(b1-3)Gal(b1-4)GlcNAc(b1-3)Gal(b1-4)GlcNAc(b1-6)]Man(a1-6)[Gal(b1-4)GlcNAc(b1-3)Gal(b1-4)GlcNAc(b1-3)Gal(b1-4)GlcNAc(b1-3)Gal(b1-4)GlcNAc(b1-2)Man(a1-3)]Man(b1-4)GlcNAc(b1-4)[Fuc(a1-6)]GlcNAc
# How it was run: as §1
# [18] = target: Gal(b1-4)GlcNAc(b1-3)Gal(b1-4)GlcNAc(b1-6)[Gal(b1-3)]GalNAc
# How it was run: as §1
# [19] = target: Gal(b1-4)GlcNAc(b1-3)Gal(b1-4)[Fuc(a1-3)]GlcNAc(b1-3)Gal(b1-4)[Fuc(a1-3)]GlcNAc
# How it was run: as §1
# [20] = target: Gal(b1-4)GlcNAc(b1-6)GalNAc
# How it was run: as §1
# [21] = target: Gal3S(b1-4)[Fuc(a1-3)]Glc6S
# How it was run: as §1
# Gal6S(b1-4)GlcNAc = target: Gal6S(b1-4)GlcNAc
# How it was run: as §1
# [22] = target: GalNAc(b1-3)Gal(a1-4)Gal(b1-4)GlcNAc(b1-3)Gal(b1-4)Glc
# How it was run: as §1
# [23] = target: GlcNAc(a1-4)Gal(b1-4)GalNAc
# How it was run: as §1
# [24] = target: GlcNAc(a1-6)Gal(b1-4)GlcNAc
# How it was run: as §1
# [25] = target: GlcNAc(b1-2)Man(a1-3)[GlcNAc(b1-2)Man(a1-6)]Man(b1-4)GlcNAc(b1-4)[Fuc(a1-6)]GlcNAc
# How it was run: as §1
# [26] = target: GlcNAc(b1-3)Gal(b1-4)GlcNAc(b1-3)Gal(b1-4)GlcNAc(b1-3)Gal(b1-4)GlcNAc(b1-3)Gal(b1-4)GlcNAc(b1-2)Man(a1-3)[GlcNAc(b1-3)Gal(b1-4)GlcNAc(b1-3)Gal(b1-4)GlcNAc(b1-3)Gal(b1-4)GlcNAc(b1-3)Gal(b1-4)GlcNAc(b1-2)Man(a1-6)]Man(b1-4)GlcNAc(b1-4)[Fuc(a1-6)]GlcNAc
# How it was run: as §1
# [27] = target: GlcNAc(b1-4)Gal(b1-4)GlcNAc
# How it was run: as §1
# [28] = target: GlcNAc(b1-4)GlcNAc(b1-4)GlcNAc(b1-4)GlcNAc(b1-4)GlcNAc
# How it was run: as §1
# [29] = target: Man(a1-2)Man(a1-6)[Man(a1-3)]Man(a1-6)[Man(a1-2)Man(a1-2)Man(a1-3)]Man
# How it was run: as §1
# [30] = target: Man(a1-3)[Man(a1-6)]Man(a1-6)[Man(a1-3)]Man
# How it was run: as §1
# [31] = target: Neu5Ac(a2-3)Gal(b1-3)GalNAc
# How it was run: as §1
# [32] = target: Neu5Ac(a2-3)Gal(b1-3)GalNAc6S
# How it was run: as §1
# [33] = target: Neu5Ac(a2-3)Gal(b1-3)GlcNAc(b1-6)GalNAc
# How it was run: as §1
# [34] = target: Neu5Ac(a2-3)Gal(b1-4)GlcNAc(b1-6)[Neu5Ac(a2-3)Gal(b1-3)]GalNAc
# How it was run: as §1
# [35] = target: Neu5Ac(a2-3)Gal6S(b1-4)[Fuc(a1-3)]GlcNAc
# How it was run: as §1
# [36] = target: Neu5Ac(a2-6)Gal(b1-4)GlcNAc(b1-2)Man(a1-6)[GlcNAc(b1-2)Man(a1-3)]Man(b1-4)GlcNAc(b1-4)GlcNAc
# How it was run: as §1
# [37] = target: Neu5Ac(a2-6)Gal(b1-4)GlcNAc(b1-6)[Gal(b1-3)]GalNAc
# How it was run: as §1
# [38] = target: Neu5Ac(a2-8)Neu5Ac(a2-3)Gal(b1-3)GalNAc(b1-4)[Neu5Ac(a2-8)Neu5Ac(a2-3)]Gal(b1-4)Glc
# How it was run: as §1
# [39] = target: Neu5Ac9Ac(a2-3)Gal(b1-3)GlcNAc
# How it was run: as §1
# [40] = target: Neu5Ac9Ac(a2-6)Gal(b1-4)GlcNAc
# How it was run: as §1
# [41] = target: Neu5Gc(a2-3)Gal(b1-3)[Fuc(a1-4)]GlcNAc
# How it was run: as §1
# [42] = target: Neu5Gc(a2-8)Neu5Gc(a2-6)Gal(b1-4)GlcNAc
# How it was run: as §1
binder,measurement,setting,value
B1,glycan array binding signal (z-score),Fuc(a1-2)Gal(b1-3)GalNAc,-0.934
same,glycan array binding signal (z-score),[1],-0.444
same,glycan array binding signal (z-score),[2],0.203
same,glycan array binding signal (z-score),[3],2.92
same,glycan array binding signal (z-score),[4],1.23
same,glycan array binding signal (z-score),[5],0.066
same,glycan array binding signal (z-score),[6],-1.06
same,glycan array binding signal (z-score),[7],-0.79
same,glycan array binding signal (z-score),[8],0.315
same,glycan array binding signal (z-score),[9],-0.299
same,glycan array binding signal (z-score),[10],0.318
same,glycan array binding signal (z-score),[11],-0.759
same,glycan array binding signal (z-score),[12],1.6
same,glycan array binding signal (z-score),Gal(a1-3)Gal(b1-4)GlcNAc,-0.8
same,glycan array binding signal (z-score),Gal(b1-3)GalNAc(b1-3)Gal,-0.437
same,glycan array binding signal (z-score),[13],0.658
same,glycan array binding signal (z-score),[14],2.18
same,glycan array binding signal (z-score),[15],2.54
same,glycan array binding signal (z-score),[16],2.32
same,glycan array binding signal (z-score),[17],2.71
same,glycan array binding signal (z-score),[18],2.71
same,glycan array binding signal (z-score),[19],-0.649
same,glycan array binding signal (z-score),[20],0.031
same,glycan array binding signal (z-score),[21],2.51
same,glycan array binding signal (z-score),Gal6S(b1-4)GlcNAc,-0.407
same,glycan array binding signal (z-score),[22],-0.333
same,glycan array binding signal (z-score),[23],-0.573
same,glycan array binding signal (z-score),[24],2.67
same,glycan array binding signal (z-score),[25],2.33
same,glycan array binding signal (z-score),[26],1.58
same,glycan array binding signal (z-score),[27],-1.13
same,glycan array binding signal (z-score),[28],0.586
same,glycan array binding signal (z-score),[29],2.83
same,glycan array binding signal (z-score),[30],-0.067
same,glycan array binding signal (z-score),[31],-0.87
same,glycan array binding signal (z-score),[32],2.32
same,glycan array binding signal (z-score),[33],-1.15
same,glycan array binding signal (z-score),[34],2.69
same,glycan array binding signal (z-score),[35],-0.714
same,glycan array binding signal (z-score),[36],1.83
same,glycan array binding signal (z-score),[37],-0.319
same,glycan array binding signal (z-score),[38],0.293
same,glycan array binding signal (z-score),[39],-0.59
same,glycan array binding signal (z-score),[40],-0.088
same,glycan array binding signal (z-score),[41],0.008
same,glycan array binding signal (z-score),[42],-0.137

# From the supplement of paper PMC8728848
